# Test results from PubChem BioAssay (EPA / NIEHS).
# Results filed as inconclusive are left out. The source made the active and inactive calls. Rule for the calls, unless noted: active = hit-call score of the fitted dose curve at least 0.9, where 1 is the maximum; inconclusive = response in the unintended direction; inactive = score below 0.9.
# Tests used:
# [1] = target: Cellular tumor antigen p53 (Homo sapiens) (UniProt P04637); experiment: TOX21_p53_BLA_p2_ratio: Tox21 HCT-116 p53 Agonism Beta-lactamase Assay, Ratio, Phase 2 (AID 2283592)
# Method in brief: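 Gain-of-signal p53 agonism was scored from the beta-lactamase FRET ratio (460/530 nm, 405 nm excitation) in HCT116 cells treated 16 h at 37C, 5% CO2, with DMSO serving as negative control and baseline.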
# [2] = target: Cellular tumor antigen p53 (Homo sapiens) (UniProt P04637); experiment: TOX21_p53_BLA_p3_ratio: Tox21 HCT-116 p53 Agonism Beta-lactamase Assay, Ratio, Phase 3 (AID 2283596)
# Method in brief: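 HCT116 p53-bla cells (4000/well) given compound in DMSO (217-fold dilution) after 5 h, incubated 16 h at 37C. CCF4-AM substrate 2 h at room temperature; 460/530 nm emission ratio, gain fitted against DMSO.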
# [3] = target: Cellular tumor antigen p53 (Homo sapiens) (UniProt P04637); experiment: TOX21_p53_BLA_p5_ratio: Tox21 HCT-116 p53 Agonism Beta-lactamase Assay, Ratio, Phase 5 (AID 2283599)
# Method in brief: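 Beta-lactamase reporter ratio (blue 460 nm over green 530 nm, 405 nm excitation) after 2 h CCF4-AM loading, in HCT-116 cells exposed 16 h at 37 C to compounds pinned at 217-fold dilution. Increases relative to DMSO baseline scored.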
# [4] = target: Cellular tumor antigen p53 (Homo sapiens) (UniProt P04637); experiment: TOX21_p53_BLA_p4_ratio: Tox21 HCT-116 p53 Agonism Beta-lactamase Assay, Ratio, Phase 4 (AID 2283601)
# Method in brief: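 Signal is the blue/green (460nm/530nm) ratio of cleaved versus uncleaved CCF4-AM substrate, read after 2 h substrate loading. Cells were HCT116 carrying the p53-responsive beta-lactamase reporter, dosed 16 h at 37C, 5% CO2; CellTiter-Glo measured in parallel.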
# [5] = TOX21_p53_BLA_p5_viability: Viability Assessment in the Tox21 HCT-116 p53 Agonism Beta-lactamase Assay, Phase 5 (AID 2283600)
# Method in brief: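 After the 460/530 nm beta-lactamase measurement, the wells received an ATP-detection luciferase reagent; signal was read 30 min later at RT. Compound treatment lasted 16 h on cells pre-incubated 5 h post-seeding.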
# [6] = CCTE_Harrill_HTTr_Viability_MCF7: CCTE's 6-hour Cell Viability Assessment for the High-Throughput Transcriptomics (HTTr) Platform, in MCF-7 cells cultured in DMEM + 10% fetal bovine serum, Harrill Lab (AID 2284010; active = hit-call score of the fitted dose curve at least 0.9, where 1 is the maximum; inactive = score below 0.9)
# Method in brief: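 Viability measured through PI dye exclusion by high-content imaging at 6 h post-dosing.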
# [7] = CCTE_Harrill_HTTr_CellCount_MCF7: CCTE's Cell Proliferation Assessment for the High-Throughput Transcriptomics (HTTr) Platform, Harrill Lab (AID 2284012);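 note: count of Hoechst-stained nuclei per well by high-content imaging in MCF-7 cells; cells exposed to compound for six hours; intended direction is loss of nuclei count meaning fewer cells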
# Method in brief: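 Nuclei counting (Hoechst, high content imaging) in MCF-7 after a 6 h treatment at eight concentrations. Activity fitted bidirectionally, DMSO as negative control.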
# THRA (gene 7067) = THRA (gene 7067) (UniProt P10827); experiment: TOX21_TRA_COA_Agonist_Followup_ratio: Tox21 Thyroid Hormone Receptor alpha Agonism through Coactivator Recruitment Follow-Up Assay, Ratio (AID 2283948; active = hit-call score of the fitted dose curve at least 0.9, where 1 is the maximum; inactive = score below 0.9)
# Method in brief: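 Cell-free TR-FRET coactivator recruitment: GST-tagged TRα LBD (2.5 nM) with 0.10% BSA was incubated with compound, then fluorescein-SRC-2 peptide (200 nM) and Tb-anti-GST antibody (2 nM) added. 520:495 nm ratio normalized to DMSO (0%) and T3 (100%).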
# THRB (gene 7068) [8] = target: THRB (gene 7068) (UniProt P10828); experiment: TOX21_TRB_BLA_Agonist_Followup_ratio: Tox21 Thyroid Hormone Receptor beta Agonism Beta-lactamase (BLA) Follow-Up Assay, Ratio (AID 2283954)
# Method in brief: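 Human TRβ LBD–GAL4 DBD fusion in GeneBLAzer UAS-bla HEK293T cells; 11 concentrations in triplicate, 18 h at 37°C/5% CO2, T3 as agonist control. CCF4-AM substrate 2 h at room temperature; 460:530 nm ratio fitted for gain of signal versus DMSO.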
# THRB (gene 7068) [9] = target: THRB (gene 7068) (UniProt P10828); experiment: TOX21_TRB_COA_Agonist_Followup_ratio: Tox21 Thyroid Hormone Receptor beta Agonism through Coactivator Recruitment Follow-Up Assay, Ratio (AID 2283963; active = hit-call score of the fitted dose curve at least 0.9, where 1 is the maximum; inactive = score below 0.9)
# Method in brief: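 Agonism is measured as coactivator recruitment in a purified-protein TR-FRET format, using GST-TRβ LBD at 5.0 nM, fluorescein-SRC-2 peptide at 200 nM and Tb-labeled anti-GST antibody at 2 nM. Values are 520:495 nm ratios relative to DMSO (0%) and T3 (100%).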
# [10] = target: Retinoic acid receptor RXR-alpha (Homo sapiens) (UniProt P19793); experiment: TOX21_TR_RXR_BLA_Agonist_Followup_ratio: Tox21 Thyroid Hormone Receptor beta Retinoid X Receptor alpha (RXRa) Agonism Beta-lactamase (BLA) Follow-Up Assay, Ratio (AID 2283968)
# Method in brief: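 This follow-up tests whether responses seen in the TR GH3 luciferase agonist screen are specific, using a GAL4-driven beta-lactamase reporter for RXRa in HEK293T cells. Compound exposure lasts 16 h; signal is the cleaved/uncleaved substrate ratio.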
# Chain of Cellular tumor antigen p53 (Homo sapiens) (P04637 whole entry, looked up): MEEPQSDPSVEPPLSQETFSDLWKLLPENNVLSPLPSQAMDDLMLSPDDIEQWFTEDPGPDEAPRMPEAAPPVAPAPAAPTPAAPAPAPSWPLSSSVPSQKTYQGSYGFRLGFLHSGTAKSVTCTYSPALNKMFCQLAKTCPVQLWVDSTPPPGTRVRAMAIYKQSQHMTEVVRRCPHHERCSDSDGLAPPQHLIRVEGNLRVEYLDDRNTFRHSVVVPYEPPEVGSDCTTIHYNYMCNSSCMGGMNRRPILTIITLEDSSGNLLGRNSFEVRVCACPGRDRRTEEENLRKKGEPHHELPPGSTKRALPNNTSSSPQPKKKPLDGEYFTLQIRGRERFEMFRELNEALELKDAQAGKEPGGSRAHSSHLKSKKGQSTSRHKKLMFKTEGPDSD
# Chain of THRB (gene 7068) (P10828 whole entry, looked up, the tested form may be a part): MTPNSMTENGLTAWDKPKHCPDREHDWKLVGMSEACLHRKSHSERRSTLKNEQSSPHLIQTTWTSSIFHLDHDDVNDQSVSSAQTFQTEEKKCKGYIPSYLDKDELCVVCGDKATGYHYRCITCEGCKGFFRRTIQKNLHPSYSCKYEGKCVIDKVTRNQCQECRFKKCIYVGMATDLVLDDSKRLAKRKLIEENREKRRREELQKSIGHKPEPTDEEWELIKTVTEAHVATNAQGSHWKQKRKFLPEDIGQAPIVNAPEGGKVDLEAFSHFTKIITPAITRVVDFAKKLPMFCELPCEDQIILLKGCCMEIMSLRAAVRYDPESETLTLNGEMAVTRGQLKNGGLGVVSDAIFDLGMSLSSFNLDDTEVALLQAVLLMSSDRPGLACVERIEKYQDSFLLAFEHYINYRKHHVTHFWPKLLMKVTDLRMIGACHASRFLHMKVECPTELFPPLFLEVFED
# Chain of THRA (gene 7067) (P10827 whole entry, looked up, the tested form may be a part): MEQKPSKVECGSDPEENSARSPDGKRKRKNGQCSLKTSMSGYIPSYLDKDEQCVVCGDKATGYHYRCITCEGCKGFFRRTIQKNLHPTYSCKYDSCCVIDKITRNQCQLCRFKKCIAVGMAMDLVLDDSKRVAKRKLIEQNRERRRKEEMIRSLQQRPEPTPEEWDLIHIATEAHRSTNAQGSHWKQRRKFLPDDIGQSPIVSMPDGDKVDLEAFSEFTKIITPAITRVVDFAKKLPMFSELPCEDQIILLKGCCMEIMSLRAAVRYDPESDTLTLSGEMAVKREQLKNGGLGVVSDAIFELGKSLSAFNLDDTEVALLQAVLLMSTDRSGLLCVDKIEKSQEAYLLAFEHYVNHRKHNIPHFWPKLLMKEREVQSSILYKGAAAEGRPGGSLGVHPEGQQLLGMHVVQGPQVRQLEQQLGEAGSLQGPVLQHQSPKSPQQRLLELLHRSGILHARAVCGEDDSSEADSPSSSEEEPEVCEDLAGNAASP
# Chain of Retinoic acid receptor RXR-alpha (Homo sapiens) (P19793 whole entry, looked up, the tested form may be a part): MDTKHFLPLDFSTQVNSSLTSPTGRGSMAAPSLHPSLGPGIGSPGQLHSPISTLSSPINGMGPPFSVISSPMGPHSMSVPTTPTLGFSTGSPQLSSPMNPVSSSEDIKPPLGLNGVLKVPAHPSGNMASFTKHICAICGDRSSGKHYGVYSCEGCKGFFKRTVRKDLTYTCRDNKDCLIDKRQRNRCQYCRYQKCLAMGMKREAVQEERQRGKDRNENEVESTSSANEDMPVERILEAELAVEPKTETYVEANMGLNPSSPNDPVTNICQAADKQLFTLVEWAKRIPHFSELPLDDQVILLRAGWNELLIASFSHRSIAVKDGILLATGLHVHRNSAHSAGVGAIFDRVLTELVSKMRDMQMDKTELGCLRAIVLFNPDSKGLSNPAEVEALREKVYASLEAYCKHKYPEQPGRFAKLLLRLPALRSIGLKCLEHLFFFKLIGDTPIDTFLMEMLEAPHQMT
smiles,measurement,setting,value
Cc1cc(O)ccc1O,outcome,[1],inactive
same,outcome,[2],inactive
same,outcome,[3],inactive
same,outcome,[4],inactive
O=C(c1ccc(O)cc1)c1ccc(O)cc1,outcome,[1],inactive
same,outcome,[2],inactive
same,outcome,[3],inactive
same,AC50,[4],75.5 µM (active)
C=CC(=O)[O-].C=CC(=O)[O-].[Zn+2],outcome,[1],inactive
same,outcome,[2],inactive
same,outcome,[3],inactive
same,outcome,[5],inactive
same,outcome,[4],inactive
CC[C@]12CCCN3CCc4c(n(c5ccccc45)C(=O)C1)[C@@H]32,AC50,[1],3.57 µM (active)
same,AC50,[2],4.33 µM (active)
same,AC50,[3],5.58 µM (active)
same,AC50,[4],3.51 µM (active)
CCOC(=O)c1ccc(I)cc1,outcome,[1],inactive
same,outcome,[2],inactive
same,outcome,[3],inactive
same,outcome,[4],inactive
O=C1OC(=O)c2cccc3cccc1c23,outcome,[1],inactive
same,outcome,[2],inactive
same,outcome,[3],inactive
same,outcome,[4],inactive
CC(CN1c2ccccc2Sc2cccnc21)N(C)C (stereo not drawn),outcome,[1],inactive
same,outcome,[2],inactive
same,outcome,[3],inactive
same,outcome,[4],inactive
COC(=O)C(C)(C)C,outcome,[1],inactive
same,outcome,[2],inactive
same,outcome,[3],inactive
same,outcome,[5],inactive
same,outcome,[4],inactive
O=C(O)[C@H](O)c1ccccc1,outcome,[1],inactive
same,outcome,[2],inactive
same,outcome,[3],inactive
same,outcome,[5],inactive
same,outcome,[4],inactive
CCCCCCCC/C=C\CCCCCCCC(=O)OC,outcome,[1],inactive
same,outcome,[2],inactive
same,outcome,[3],inactive
same,outcome,[5],inactive
same,outcome,[4],inactive
same,outcome,[6],inactive
same,outcome,[7],inactive
CN1CCN(C(c2ccccc2)c2ccccc2)CC1,outcome,[1],inactive
same,outcome,[2],inactive
same,outcome,[3],inactive
same,outcome,[4],inactive
CCCC(C)C,outcome,[1],inactive
same,outcome,[2],inactive
same,outcome,[3],inactive
same,outcome,[4],inactive
O=Cc1ccc(F)c(Br)c1,outcome,[1],inactive
same,outcome,[2],inactive
same,outcome,[3],inactive
same,outcome,[4],inactive
O=C(O)CCNC(=O)c1ccccc1,outcome,[1],inactive
same,outcome,[2],inactive
same,outcome,[3],inactive
same,outcome,[4],inactive
same,AC50,THRA (gene 7067),15.2 µM (active)
same,AC50,THRB (gene 7068) [8],12.6 µM (active)
same,AC50,THRB (gene 7068) [9],16.1 µM (active)
same,outcome,[10],inactive
NC(=O)c1ccccc1[N+](=O)[O-],outcome,[1],inactive
same,outcome,[2],inactive
same,outcome,[3],inactive
same,outcome,[4],inactive
COc1cc(C(=O)NCCCCCC(=O)O)cc(OC)c1OC,outcome,[1],inactive
same,outcome,[2],inactive
same,outcome,[3],inactive
same,outcome,[4],inactive
Cc1cc(=O)c(C(=O)N[C@@H](C(=O)N[C@@H]2C(=O)N3C(C(=O)O)=C(CSc4nnnn4C)CS[C@H]23)c2ccc(O)cc2)c[nH]1,outcome,[1],inactive
same,outcome,[2],inactive
same,outcome,[3],inactive
same,outcome,[5],inactive
same,outcome,[4],inactive
COC(=O)Nc1nc2ccc(C(=O)c3ccccc3)cc2[nH]1,AC50,[1],0.192 µM (active)
same,outcome,[2],inactive
same,outcome,[3],inactive
same,outcome,[4],inactive
